Experimental data published in PubChem BioAssay (NCATS).
Records with an inconclusive call do not appear. The source made the active and inactive calls. Calls follow the shape of the dose curve; as a rule, active = well fitted inhibition curve with a large enough effect; inconclusive = small, poorly fitted or top-dose-only effect; inactive = no such curve, though single readings can be large or run the other way. Where a SMILES comes first, the peptide text is derived from it. Bridges are numbered along the chain shown (N, C = ends). [ ]: non-standard residue; d: D form. The star is where a group is joined. X1 = CCC(C)C(N)C1=NC(C(=O)*)CS1; dOrn = NCCC[C@@H](N)C(=O)O

Test system: Zika virus NS2B-NS3 protease (unlinked complex)
Assay: Primary screen GU Rhodamine qHTS for Zika virus inhibitors: Unlinked NS2B-NS3 protease assay (AID 1347159); also: nearly all actives have a fitted effect of over 60% in size
Details: Recombinant ZIKV NS2B-NS3 protease, Rhodamine110 substrate fluorescence; series mostly up to 107 µM; activity change, negative = inhibition: at the top concentration
Method in brief: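 Noncovalent NS2B hydrophilic domain/NS3 protease complex (25 nM final) in 10 mM Tris-HCl pH 8.0, 0.01% Tween 20, preincubated 15 min with compounds (up to 114 microM), then 1.5 microM Rhodamine110 substrate. Fluorescence change over 15 min fitted to 4-parameter Hill.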
% is scaled to controls: 0 for no effect and ±100 for the full control effect.

Compound | activity change, negative = inhibition
CC1[C@@H](O)[C@@H](O)C2[C@]3(C)C(C[C@H]4OC(=O)[C@H](O)[C@]1(O)[C@@]24C)C(C)(O)C[C@H](O)[C@H]3O (stereo not given in full) | 7.72% [at 57.1 µM] (inactive)
CC[C@H]1OC(=O)[C@H](C)[C@@H](OC2C[C@@](C)(OC)[C@@H](O)[C@H](C)O2)[C@H](C)[C@@H](OC2O[C@H](C)C[C@H](NC)[C@H]2O)[C@](C)(O)C[C@@H](C)CN(C)[C@H](C)[C@@H](O)[C@]1(C)O (stereo not given in full) | 0% (inactive)
COc1cc(/C=C/C(=O)O[C@H]2[C@H](O)[C@@H](CO)O[C@@]2(CO)O[C@H]2O[C@H](COC(=O)c3ccc(O)cc3)[C@@H](O)[C@H](O)[C@H]2O)cc(OC)c1OC | 16.9% [at 32.5 µM] (inactive)
O=C(/C=C/c1ccc(O)cc1)O[C@H]1[C@@H]2C=CO[C@@H](O[C@@H]3O[C@H](CO)[C@@H](O)[C@H](O)[C@H]3O)[C@@H]2[C@@]2(CO)O[C@@H]12 | -4.57% [at 57.1 µM] (inactive)
CCC(NC(=O)CC(NC(=O)C(CO)NC(=O)C(CC)NC(=O)c1ccc[nH]1)c1ccccc1)C(=O)O (stereo not given) | 11.9% [at 32.5 µM] (inactive)
CCC(CCO[C@@H]1O[C@H](CO[C@H]2OC[C@](O)(CO)[C@H]2O)[C@@H](O)[C@H](O)[C@H]1O)C(C)(C)O (stereo not given in full) | 13.2% [at 57.1 µM] (inactive)
Clc1ccc(CN[C@H]2CCN(c3ncc(Br)cn3)C2)c(Cl)c1 | 24.2% (inactive)
C=C1CC[C@H]2[C@@](C)(CCC[C@@]2(C)C(=O)O)[C@@H]1CCC(C)CCO (stereo not given in full) | -24.3% (inactive)
C=C1CCC[C@]2(C)C[C@]3(O)OC(=O)C(C)=C3C[C@@H]12 | -13.7% (inactive)
CN1C(=O)c2ccccc2-n2c(nc3ccccc3c2=O)[C@@]12O[C@H]2c1ccccc1 | 1.53% (inactive)
CN1CCC(c2c[nH]c3ccc(NC(=O)c4ccc(F)cc4)cc23)CC1 | 26.9% (inactive)
CC1(C)OC(=O)C(OCC2CC2)=C1c1ccc(S(C)(=O)=O)cc1 | -23.4% (inactive)
COC(=O)C1=C[C@@H](O)[C@@H](O)[C@H](O[C@@H]2O[C@H](COC(=O)/C=C/c3ccccc3)[C@@H](O)[C@H](O)[C@H]2O)C1 | 9.95% [at 57.1 µM] (inactive)
C=C(C)[C@@H]1CC[C@](C)(O)[C@@H](OC(=O)c2ccccc2)C1 | 71.1% (inactive)
C[C@@H]1O[C@@H](O[C@H]2[C@H](OC(C#N)c3ccc(O)cc3)O[C@H](CO)[C@@H](O)[C@@H]2O)[C@H](O)[C@H](O)[C@H]1O (stereo not given in full) | 9.7% [at 57.1 µM] (inactive)
CC(=O)OC[C@@]12[C@@H](OC(C)=O)C[C@@H](C)[C@](C)([C@@H]3C[C@H]4C=CO[C@H]4O3)[C@H]1CCC[C@]21CO1 | 8.03% [at 57.1 µM] (inactive)
O=C1Nc2ccc(O)cc2O[C@H]1O[C@@H]1O[C@H](CO)[C@@H](O)[C@H](O)[C@H]1O | 22.3% (inactive)
CC(=O)OC[C@]12[C@H](OC(C)=O)C(=O)[C@@H]3[C@@H](OC(C)=O)[C@@]14O[C@@]3(C)COC(=O)c1cccnc1[C@@H](C)[C@H](C)C(=O)O[C@@H]([C@H](OC(C)=O)[C@@H]2OC(C)=O)[C@]4(C)O | 12.3% [at 32.5 µM] (inactive)
CC(=O)O[C@@H]1C[C@@]23C[C@@]24CC[C@H](OC2OC[C@@H](O)[C@H](O)[C@H]2O)C(C)(C)[C@@H]4CC[C@H]3[C@]2(C)CC3OC4(C[C@@H](C)C3[C@@]12C)OCC1(C)OC14 (stereo not given in full) | 5.23% [at 32.5 µM] (inactive)
CCC[C@@H]1C[C@@H](C(=O)N[C@H](C(C)Cl)[C@H]2O[C@H](SC)[C@H](O)[C@@H](O)[C@H]2O)N(C)C1 (stereo not given in full) | 27.7% (inactive)

Compound | activity change, negative = inhibition
C=CC(C)(C)C12CC3C(=O)NC(Cc4cnc[nH]4)C(=O)N3C1Nc1ccccc12 (stereo not given) | -2.77% (inactive)
COC1=CC(=O)O[C@@H](CCc2ccccc2)[C@@H]1O | 14.4% (inactive)
CCN(c1cc(C#CCN2CCOCC2)cc(C(=O)NCc2c(C)cc(C)[nH]c2=O)c1C)C1CCC(N(C)CCOC)CC1 (stereo not given) | 19.9% (inactive)
CN(C)C/C=C/C(=O)Nc1ccc(C(=O)Nc2cccc(Nc3ncc(Cl)c(-c4c[nH]c5ccccc45)n3)c2)cc1 | 46% (inactive)
C[C@@H](O)[C@H](N)C(=O)N1CCC[C@H]1C(=O)N1CCC[C@H]1C(=O)N[C@H](C(N)=O)[C@@H](C)O (H-TPPT-NH2) | -7.3% [at 19.1 µM] (inactive)
CC(C)=CCCC1(C)Oc2cc3c(c4c2C2C(O4)C(C)(O)CCC21)CN(C(CCC(=O)O)C(=O)O)C3=O (stereo not given) | -4.11% [at 57.1 µM] (inactive)
CCOC(=O)N1CCC(NCCNC(=O)c2ccccc2C)CC1 | -5.93% (inactive)
NC(=O)c1cccc(-c2cc(O)cc(OC(=O)NC3CCCCC3)c2)c1 | 78.2% [at 57.1 µM] (inactive)
CC1(C)CCC[C@@]2(C)[C@H]1[C@H](O)C=C1COC(=O)[C@@]12O | 17.4% (inactive)
CC1(C)CC[C@]2(C(=O)O)CC[C@]3(C)C(=CCC4[C@@]5(C)C[C@@H](O)[C@H](O)C(C)(C)C5CC[C@]43C)[C@@H]2[C@@H]1O (stereo not given in full) | 12.7% [at 57.1 µM] (inactive)
C=CC(C)(CC/C=C(\C)CC/C=C(\C)CC(O)/C=C(\C)C(=O)O)O[C@@H]1O[C@H](CO)[C@@H](O)[C@H](O)[C@H]1O[C@@H]1O[C@H](CO)[C@@H](O)[C@H](O)[C@H]1O (stereo not given in full) | 8.33% [at 32.5 µM] (inactive)
C[C@@H]1C/C=C/C=C\C=C\C=C\[C@H](O[C@@H]2O[C@H](C)[C@@H](O)[C@H](N)[C@@H]2O)C[C@@H]2O[C@](O)(C[C@@H](O)C[C@H]3O[C@@H]3/C=C/C(=O)O1)C[C@H](O)[C@H]2C(=O)O | 13% [at 32.5 µM] (inactive)
CCCCNC(=O)[C@@H]1Cc2ccccc2N1C(=O)[C@@H](N)CC | 75.9% (inactive)
C=C1C(OC(C)=O)C(=O)C2C(C)(C)C(OC(C)=O)CCC2(C)C1CC(OC(C)=O)/C(C)=C/COC(C)=O (stereo not given) | 9.31% [at 57.1 µM] (inactive)
COCCN(C)Cc1ccc2nc3sc(C(=O)N(C)C4CCCCC4)cn3c2c1 | 4.8% (inactive)
C[C@@H]1CC[C@]2(C(=O)O[C@@H]3O[C@H](CO)[C@@H](O)[C@H](O)[C@H]3O)CC[C@]3(C)C(=CCC4[C@@]5(C)C[C@@H](O)[C@H](O)C(C)(C)C5CC[C@]43C)C2[C@]1(C)O (stereo not given in full) | 25.6% [at 32.5 µM] (inactive)
COC(=O)[C@@H]1C2CC3c4[nH]c5ccccc5c4CCN3CC2CC[C@@H]1O (stereo not given in full) | 0% (inactive)
CCOC(=O)c1c(C)nn(-c2cccc([N+](=O)[O-])c2)c1C | 23.5% (inactive)
CCC(C)C(N)C1=NC(C(=O)N[C@@H](CC(C)C)C(=O)N[C@H](CCC(=O)O)C(=O)N[C@H](C(=O)N[C@H]2CCCCNC(=O)[C@H](CC(N)=O)NC(=O)[C@@H](CC(=O)O)NC(=O)[C@H](Cc3cnc[nH]3)NC(=O)[C@@H](Cc3ccccc3)NC(=O)[C@H]([C@@H](C)CC)NC(=O)[C@@H](CCCN)NC2=O)[C@@H](C)CC)CS1 (stereo not given in full) (X1-L[dE]IK[dOrn]I[dF]H[dD]N; lactam 4-C) | 74.4% [at 57.1 µM] (inactive)
CC1=C2[C@@H]([C@H](C)CC[C@H]2/C=C(\C)C(=O)O)[C@H](O)C1 | 19% (inactive)
